The text below walks through data of publication PMC4336329 (PLoS ONE, 2015).

About 14,000 (4.5%) of roughly 310,000 compounds showed an effect of 50% or more. The effect is printed as a negative number. For the sample, strong results were picked, then their nearest neighbours and some compounds at random.
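Also: peak tail current of the secondary pulse compared with the same well before compound.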

The target of this test is human ether-à-go-go-related gene (hERG) potassium channel (human, UniProt Q12809). Kind of test: primary screen, population patch clamp on CHO cells stably expressing hERG; higher = less effect of the substance.
Chain of human ether-à-go-go-related gene (hERG) potassium channel (Q12809 whole entry, looked up): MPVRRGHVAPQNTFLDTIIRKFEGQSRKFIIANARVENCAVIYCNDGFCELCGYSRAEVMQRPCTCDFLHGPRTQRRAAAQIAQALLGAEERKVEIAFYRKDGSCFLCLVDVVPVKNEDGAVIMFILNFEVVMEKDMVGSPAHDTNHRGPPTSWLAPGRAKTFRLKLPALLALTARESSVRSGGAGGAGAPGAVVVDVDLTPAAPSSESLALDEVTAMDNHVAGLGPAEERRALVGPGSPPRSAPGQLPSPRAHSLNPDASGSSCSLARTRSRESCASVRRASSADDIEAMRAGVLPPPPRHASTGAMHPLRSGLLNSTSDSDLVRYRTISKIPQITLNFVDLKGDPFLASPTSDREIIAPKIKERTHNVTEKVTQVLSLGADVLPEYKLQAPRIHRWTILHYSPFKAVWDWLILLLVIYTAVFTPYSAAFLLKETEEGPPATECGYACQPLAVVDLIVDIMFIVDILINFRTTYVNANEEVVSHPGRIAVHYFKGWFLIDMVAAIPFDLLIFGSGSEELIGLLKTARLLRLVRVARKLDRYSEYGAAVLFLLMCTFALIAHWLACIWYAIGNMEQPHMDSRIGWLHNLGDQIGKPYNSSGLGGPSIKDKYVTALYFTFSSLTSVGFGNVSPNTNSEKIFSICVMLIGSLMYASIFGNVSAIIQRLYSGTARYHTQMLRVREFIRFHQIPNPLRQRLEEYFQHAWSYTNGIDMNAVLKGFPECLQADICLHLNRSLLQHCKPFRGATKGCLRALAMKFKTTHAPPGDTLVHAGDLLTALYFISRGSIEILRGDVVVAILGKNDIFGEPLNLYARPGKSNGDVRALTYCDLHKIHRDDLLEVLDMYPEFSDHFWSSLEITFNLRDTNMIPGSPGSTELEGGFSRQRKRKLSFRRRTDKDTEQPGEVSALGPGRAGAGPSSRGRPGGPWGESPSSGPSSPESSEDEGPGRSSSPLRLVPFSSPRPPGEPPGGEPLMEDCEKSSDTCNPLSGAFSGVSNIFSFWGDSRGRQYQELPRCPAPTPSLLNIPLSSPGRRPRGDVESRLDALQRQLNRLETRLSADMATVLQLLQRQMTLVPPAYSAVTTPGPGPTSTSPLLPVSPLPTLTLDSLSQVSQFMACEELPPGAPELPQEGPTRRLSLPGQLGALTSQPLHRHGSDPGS
On to `O=C(CSc1nnc(SCc2ccc(F)cc2)s1)Nc1ccc(C(=O)O)cc1`, for which the “hERG current change (%, negative = inhibition) at 10uM” value is on record as 18.6%.

On to `CCOC(=O)c1cnc2c(Cl)c(Cl)ccc2c1NCCN1CCOCC1.Cl`, for which the “hERG current change (%, negative = inhibition) at 10uM” value came out at 14.3%.

For `N#CCCSCc1ccc(OCC(=O)O)cc1`, the “hERG current change (%, negative = inhibition) at 10uM” value was determined as -1.48%.

On to `CC(C)(C)SCCNC(=O)CN1C(=O)c2ccccc2S1(=O)=O`, for which the “hERG current change (%, negative = inhibition) at 10uM” value is recorded as -5.6%.

Consider `CCC(C)c1ccc(OCCN2CCCC2)cc1` (stereo not drawn), for which the “hERG current change (%, negative = inhibition) at 10uM” value is -15.4%.

Turning to `O=C(c1cncc(Br)c1)N1CCN(c2ccc([N+](=O)[O-])cc2)CC1`, the “hERG current change (%, negative = inhibition) at 10uM” value is recorded as -77%.

Take `O=C(Nc1ccc(O)c(C(=O)O)c1)c1ccc2c(c1)C(=O)N(CC1CCCO1)C2=O` (stereo not drawn): the “hERG current change (%, negative = inhibition) at 10uM” value worked out at 6.21%.

On to `CC(=O)Nc1nc(C)c(Oc2ccc(C)cc2)c(=O)[nH]1`, for which the “hERG current change (%, negative = inhibition) at 10uM” value is -1.03%.

As to `FC(F)(F)c1nnc2c(Sc3ccccc3)nc3ccc(Cl)cc3n12`, the “hERG current change (%, negative = inhibition) at 10uM” value is recorded as 12.2%.

For the compound `CCOc1ccc(NC(=O)CN(C)C(=O)/C=C/c2ccco2)cc1OCC`, the “hERG current change (%, negative = inhibition) at 10uM” value was -61.2%.

For `O=C(c1ccc(F)cc1)N1CCC(c2ccccc2)C1` (stereo not drawn), the “hERG current change (%, negative = inhibition) at 10uM” value worked out at 2.75%.

In the case of `CCOc1ccc(NC(=O)CN2C(=O)COc3ccc(Cl)cc32)cc1`, the “hERG current change (%, negative = inhibition) at 10uM” value was 0.412%.

As for `COc1cccc(C2CCCCN2Cc2nc(-c3ccc(C)o3)oc2C)c1` (stereo not drawn), the “hERG current change (%, negative = inhibition) at 10uM” value was -12.5%.

For the compound `O=C(Cn1c(=O)cnc2ccccc21)Nc1cccc(S(=O)(=O)N2CCOCC2)c1`, the “hERG current change (%, negative = inhibition) at 10uM” value was -21%.

For `COc1ccc(CN2CCN(Cc3ccccc3F)CC2)c(OC)c1.O=C(O)C(=O)O`, the “hERG current change (%, negative = inhibition) at 10uM” value is recorded as -68.5%.

In the case of `Cc1ccc(N(C)S(=O)(=O)c2csc(C(N)=O)c2)cc1C`, the “hERG current change (%, negative = inhibition) at 10uM” value is reported as -14.8%.

For `O/N=C1\CCSc2ccc(F)cc21`, the “hERG current change (%, negative = inhibition) at 10uM” value is -6.52%.

`O=C(O)Cn1c(=O)cnc2ccccc21`: the “hERG current change (%, negative = inhibition) at 10uM” value is given as 9.56%.

With `COCC(=O)N1CCC(Oc2ccc(C(=O)NC(C)c3csc(C)n3)cc2)CC1` (stereo not drawn), the “hERG current change (%, negative = inhibition) at 10uM” value came out at 10.4%.

For `COc1ccc(Cl)cc1NC(=O)CN(C)C(=O)c1ccc(N2CCCCC2)c([N+](=O)[O-])c1`, the “hERG current change (%, negative = inhibition) at 10uM” value is reported as -18.8%.

Take `COc1cc(CNCc2ccncc2)cc(Br)c1OCc1ccccc1F.Cl`: the “hERG current change (%, negative = inhibition) at 10uM” value is -43.3%.

Turning to `CCCOc1ccc(/C=N/Nc2cc(N3CCOCC3)ncn2)c(O)c1`, the “hERG current change (%, negative = inhibition) at 10uM” value was 13.4%.

As for `CCOC(=O)C1=C(C)N(CCO)C(=O)NC1c1cccc(O)c1` (stereo not drawn), the “hERG current change (%, negative = inhibition) at 10uM” value is on record as 18.8%.

For `C=CCn1c(SCC(=O)Nc2ccc(N3CCOCC3)cc2)nnc1-c1ccco1`, the “hERG current change (%, negative = inhibition) at 10uM” value is 2.29%.

With `N=c1c(C(=O)NC2CCCCC2)cc2c(=O)n3ccccc3nc2n1CCc1ccccc1`, the “hERG current change (%, negative = inhibition) at 10uM” value was -81.1%.

For `COc1ccc(-n2cc(CNCCc3ncc(C)[nH]3)c(-c3ccccc3Cl)n2)cc1`, the “hERG current change (%, negative = inhibition) at 10uM” value was -63.6%.

`C=CCC(O)(CCN1CCCCC1)c1ccccc1.Cl` (stereo not drawn): the “hERG current change (%, negative = inhibition) at 10uM” value is listed as -10.8%.

Regarding `CCCCc1n[nH]c2c1/C(=N/O)CC(c1ccccc1)C2` (stereo not drawn), the “hERG current change (%, negative = inhibition) at 10uM” value was found to be 8.46%.

Regarding `CCOc1ccc(N2CC(C(=O)N3CCc4ccccc4C3)CC2=O)cc1` (stereo not drawn), the “hERG current change (%, negative = inhibition) at 10uM” value was -75%.

As to `Cc1c(O)c(S(=O)(=O)c2ccccc2)c(=O)n(-c2ccccc2)c1-c1ccccc1`, the “hERG current change (%, negative = inhibition) at 10uM” value is on record as 3.84%.

For the compound `N#CC1(NC(=O)CSc2nnc(-c3ccccc3F)o2)CCCCC1`, the “hERG current change (%, negative = inhibition) at 10uM” value is -13.1%.

Turning to `O=c1cccc2n1CC1CC2CN(S(=O)(=O)c2ccccc2)C1` (stereo not drawn), the “hERG current change (%, negative = inhibition) at 10uM” value was -3.59%.

In the case of `Cc1cccn2c(=O)c3cc(C(=O)NCCN4CCOCC4)c(=N)n(CCN4CCOCC4)c3nc12`, the “hERG current change (%, negative = inhibition) at 10uM” value was 18.5%.

`C=CCNC(=S)N1CCC(Cc2ccccc2)CC1`: the “hERG current change (%, negative = inhibition) at 10uM” value is on record as -25.9%.

On to `O=c1oc2ccccc2c(Cl)c1CN1CCCCC1`, for which the “hERG current change (%, negative = inhibition) at 10uM” value is 24.1%.

As to `CCCOc1ccc(NC(=O)CC2C(=O)OCC3CCCCN32)cc1` (stereo not drawn), the “hERG current change (%, negative = inhibition) at 10uM” value is -4.12%.

Regarding `Br.Cc1nc(C)c(-c2csc(Nc3cccc(O)c3)n2)s1`, the “hERG current change (%, negative = inhibition) at 10uM” value is recorded as 6.25%.

For the compound `O=C(COc1cccc2c1CCN(Cc1ccc(Br)cc1)C2=O)NCc1ccco1`, the “hERG current change (%, negative = inhibition) at 10uM” value is reported as -70.6%.

Consider `O=C(c1cccc(-n2cccc2)c1)N1CCN(S(=O)(=O)c2ccc(F)cc2)CC1`, for which the “hERG current change (%, negative = inhibition) at 10uM” value was -34.7%.

In the case of `CCOC(=O)c1nn(-c2ccc(F)cc2)c2c1CC/C2=C/c1ccccc1`, the “hERG current change (%, negative = inhibition) at 10uM” value came out at 8.7%.

`O=C(CCCNS(=O)(=O)c1cccs1)N1CCN(c2cccc(Cl)c2)CC1`: the “hERG current change (%, negative = inhibition) at 10uM” value was -56.9%.

Consider `Cc1c(CCOC(=O)CC23CC4CC(CC(C4)C2)C3)sc[n+]1CC(=O)c1ccccc1.[Br-]`, for which the “hERG current change (%, negative = inhibition) at 10uM” value was -59.4%.

For `Oc1ccccc1OCc1nc2ccccc2s1`, the “hERG current change (%, negative = inhibition) at 10uM” value is on record as -13.7%.

As to `COC(=O)c1cccc(NC(=O)CC2C(=O)NCCN2C(=O)Nc2cc(C)cc(C)c2)c1` (stereo not drawn), the “hERG current change (%, negative = inhibition) at 10uM” value was 11%.

With `O=C1N(Cc2cccnc2)C[C@@H]2C[C@@H](c3cccc(Oc4ccccc4)c3)N3CCC[C@@]123`, the “hERG current change (%, negative = inhibition) at 10uM” value was -59.4%.

Take `CCc1c(C#N)sc(C(N)=O)c1CC`: the “hERG current change (%, negative = inhibition) at 10uM” value is given as 13.3%.

`OC(COc1ccccc1)CN1CCCC1` (stereo not drawn): the “hERG current change (%, negative = inhibition) at 10uM” value is listed as 14.5%.

As to `Cl.O=C(CCN1CCCCC1)c1ccc2c(c1)OCCO2`, the “hERG current change (%, negative = inhibition) at 10uM” value was 4.82%.

As for `O=C(COc1ccc(F)cc1)Nc1nnc(-c2ccncc2)s1`, the “hERG current change (%, negative = inhibition) at 10uM” value is given as -6.52%.

Consider `CCOc1cc(CN2CCC(CO)(Cc3cccc(C(F)(F)F)c3)CC2)ccc1OC`, for which the “hERG current change (%, negative = inhibition) at 10uM” value is -76.6%.

On to `COc1cccc(Cn2nc(C(=O)O)c3ccccc3c2=O)c1`, for which the “hERG current change (%, negative = inhibition) at 10uM” value is given as 9.63%.

Regarding `NNC(=S)NC1CCS(=O)(=O)C1` (stereo not drawn), the “hERG current change (%, negative = inhibition) at 10uM” value is given as 22.1%.

For the compound `CC1CCN(C(=O)N2c3ccccc3Sc3ccccc32)CC1`, the “hERG current change (%, negative = inhibition) at 10uM” value turned out to be -5.69%.

As for `CCc1nc(NCc2ccccc2)c(C#N)c2c1CCCC2`, the “hERG current change (%, negative = inhibition) at 10uM” value came to 23.3%.
